Bioassay records from PubChem BioAssay.
An excerpt weighted towards active compounds, which were near 21% of everything screened.
NS1 function inh: inhibitors of influenza NS1 protein function | AID 2326 | 270,000 tested, 0.4% active | Potency, µM (titrated, usually from 46.1 µM); note: actives are rising curves; nearly all actives have a fitted effect of over 50% in size
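Read-out: OD600 growth recovery of NS1-expressing budding yeast. Cells grown overnight at 30C in -URA glucose medium, washed, resuspended and diluted 1:100 in 2% galactose assay medium, pH 6.0. Same strain lacking NS1 served as positive control.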
CHX counter: counter-screen hit for Shiga toxin inhibitors, cycloheximide. cell reporter, cycloheximide protein synthesis inhibition counterscreen. max response, %. 300,000 tested, 12% active. AID 2314; in the data active = max response mostly above about 13%, no sharp cut-off; inactive = mostly below about 14%; note: read at 38.3 µM for the half of the compounds with a filed dose
Shiga toxin inh: Shiga toxin inhibition. Vero cells, Shiga toxin protein synthesis inhibition reporter. inhibition, % at 38.7 µM. 290,000 tested, 9.2% active. AID 2315; in the data active = inhibition mostly above about 28%, no sharp cut-off; inactive = mostly below about 43%
Pf growth 48h: P. falciparum growth inhibition at 48 hours (one generation) | P. falciparum luciferase growth in erythrocytes, 48 h | AID 504832 | Potency, µM (top dose mostly 28.7 µM), usual class: inhibitors | 310,000 tested, 5.9% active; active = well fitted inhibition curve with a large enough effect; inconclusive = small, poorly fitted or top-dose-only effect, or another doubt; inactive = no such curve, though single readings can be large or run the other way
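Erythrocytes infected with P. falciparum carrying an integrated firefly luciferase reporter (2% hematocrit, 0.1% parasitemia final) were exposed to compounds in RPMI 1640 with 0.5% Albumax at 37 C, 5% CO2. Growth inhibition was scored as reduced luminescence.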
SARS PLP yeast: inhibitors of SARS-CoV papain-like protease in yeast; S. cerevisiae expressing SARS-CoV PLpro, growth rescue; Potency, µM (highest dose often 32.9 µM), usual class: activators; 330,000 tested, 0.19% active; AID 485353; note: nearly all actives have a fitted effect of over 55% in size
Pf growth 96h: P. falciparum growth inhibition at 96 hours; P. falciparum luciferase reporter growth, 96 h; AID 504834; 320,000 tested, 6.9% active; Potency, µM (doses to about 28.7 µM), actives largely listed as inhibitors; active = well fitted inhibition curve with a large enough effect; inconclusive = small, poorly fitted or top-dose-only effect, or another doubt; inactive = no such curve, though single readings can be large or run the other way
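96 h incubation, 37 C, 5% CO2, of luciferase-reporter P. falciparum-infected RBCs (2% hematocrit, 0.05% parasitemia final) with test compounds; endpoint luminescence.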
Numbers stand for hits. Unless noted, calls come from the whole dose curve.

N#Cc1ccccc1NC(=O)CSc1n[nH]c(=O)n1C1CC1 was read as SARS PLP yeast inactive.
Screening O=C(CSc1ccc(-c2ccccn2)nn1)NC1CCCCC1 returned CHX counter inactive, Shiga toxin inh inactive, Pf growth 48h inactive, SARS PLP yeast inactive and Pf growth 96h inconclusive.
Cc1ccc(-c2nc(-c3ccncc3)no2)cc1Cl was read as NS1 function inh inactive, CHX counter 28, Shiga toxin inh 61, Pf growth 48h inactive, SARS PLP yeast inactive and Pf growth 96h inactive.
`Cc1cc(C(C)(C)C)cc(S(=O)(=O)NCCc2ccncc2)c1C` gave NS1 function inh inactive, CHX counter inactive, Shiga toxin inh inactive, Pf growth 48h inactive, SARS PLP yeast inactive and Pf growth 96h inactive.
For O=c1[nH]c2ccccc2nc1Cc1ccc([N+](=O)[O-])cc1 the results were NS1 function inh inactive, CHX counter inactive, Shiga toxin inh inactive, Pf growth 48h inactive, SARS PLP yeast inactive and Pf growth 96h inactive.
For COc1ccc(CCNC(=S)NC(=O)c2ccccc2)cc1C the results were NS1 function inh inactive, CHX counter 8.4, Shiga toxin inh inactive, Pf growth 48h inactive, SARS PLP yeast inactive and Pf growth 96h inactive.
`COc1ccc(NC(=S)NC(=O)c2ccccc2)cn1` gave NS1 function inh inactive, CHX counter 69.2, Shiga toxin inh 132.0, Pf growth 48h inactive, SARS PLP yeast inactive and Pf growth 96h inactive.
CC(Sc1nnnn1-c1ccccc1)C(=O)Nc1ccc(N2CCN(C)CC2)cc1 (configuration not stated) was read as NS1 function inh inactive, CHX counter inactive, Shiga toxin inh inactive, Pf growth 48h inactive, SARS PLP yeast inactive and Pf growth 96h inactive.
Screening COc1ccc(S(=O)(=O)N(C)C[C@H]2Oc3c(NC(=O)Nc4c(C)noc4C)cccc3C(=O)N([C@H](C)CO)C[C@@H]2C)cc1 returned SARS PLP yeast inactive.
`CN(C)/C=C(/C(=O)c1ccccc1)n1cncn1` gave NS1 function inh inactive, CHX counter inactive, Shiga toxin inh inactive, Pf growth 48h inactive, SARS PLP yeast inactive and Pf growth 96h inactive.
CC(=O)C1=NN(c2ccccc2)C(c2ccc3c(c2)OCO3)N1c1ccc(N2CCOCC2)cc1 (configuration not stated) was read as NS1 function inh inactive, CHX counter inactive, Shiga toxin inh inactive, Pf growth 48h 15µM, SARS PLP yeast inactive and Pf growth 96h inconclusive.
`CCCn1c(SCc2ccon2)nc2ccccc2c1=O` gave NS1 function inh inactive, CHX counter inactive, Shiga toxin inh inactive, SARS PLP yeast inactive and Pf growth 96h inconclusive.
For O=C(Nc1ccc(F)cc1)Oc1ccc[nH]c1=O the results were NS1 function inh inactive, CHX counter 16, Shiga toxin inh 24, Pf growth 48h inactive, SARS PLP yeast inactive and Pf growth 96h inactive.
COc1ccc(C(C(=O)NC2CCCCC2)N(Cc2cccs2)C(=O)Cc2c[nH]c3ccccc23)cc1 (configuration not stated) was read as NS1 function inh inactive, CHX counter inactive, Shiga toxin inh inactive, Pf growth 48h inconclusive, SARS PLP yeast inactive and Pf growth 96h inactive.
For CCOC(=O)/C(N=Nc1c(Br)cc(Br)cc1Br)=C(\C)O the results were NS1 function inh inactive, CHX counter inactive, Shiga toxin inh inactive, Pf growth 48h inactive and SARS PLP yeast inactive.
`Cc1c(-c2ccc(O)cc2)nc2nc(-c3ccccc3)c(-c3ccccc3)nn12` gave NS1 function inh inactive, CHX counter inactive, Shiga toxin inh inactive, Pf growth 48h 0.415µM, SARS PLP yeast inactive and Pf growth 96h 2.08µM.
Screening Cc1cccc2c1cnn2C(=O)Nc1cc(F)ccc1F returned NS1 function inh inactive, CHX counter 40, Shiga toxin inh 59, Pf growth 48h inactive, SARS PLP yeast inactive and Pf growth 96h inactive.
Screening O=C(N/N=C/c1ccc(O)c(O)c1)NC12CC3CC(CC(C3)C1)C2 returned NS1 function inh inactive, CHX counter inactive, Shiga toxin inh inactive, Pf growth 48h inactive, SARS PLP yeast inactive and Pf growth 96h inactive.
`Cc1ccccc1Nc1nc(-c2ccccc2)c(C(=O)Nc2cccnc2)s1` gave NS1 function inh inactive, CHX counter 15.6, Shiga toxin inh inactive, Pf growth 48h inactive, SARS PLP yeast inactive and Pf growth 96h inconclusive.
